NS1 inh – influenza NS1 inhibition; Potency, µM (highest dose often 46.1 µM); 0.4% of 270,000 active; calls by dose curve; further: actives are rising curves; nearly all actives have a fitted effect of over 50% in size
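A cell-based growth assay was used: compounds that relieve NS1-induced slow growth of budding yeast raise OD600. Assay medium was yeast nitrogen base with ammonium sulphate and -URA supplement, pH 6.0, with 2% galactose.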
CHX counter – affects cycloheximide protein synthesis inhibition readout, counter-screen | cell reporter, cycloheximide protein synthesis inhibition counterscreen | max response, % | 12% of 300,000 active | AID 2314; in the data active means max response mostly above about 13%, no sharp cut-off; inactive means mostly below about 14%; further: read at 38.3 µM for the half of the compounds with a filed dose
Sm TGR block – blocks Schistosoma mansoni thioredoxin glutathione reductase. AID 485364. Q962Y6. Potency, µM (top dose mostly 114 µM), hits mostly inhibitors. 3% of 360,000 active. purified TGR, DTNB reduction, TNB absorbance 405 nm; further: nearly all actives have a fitted effect of over 60% in size
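First, TGR (20 nM dispensed) and NADPH were mixed with compound. Second, a 15 min room-temperature incubation followed. Third, further NADPH and then DTNB were added to start the reaction. Finally, TNB absorbance was monitored kinetically.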
Pf growth 48h – inhibits P. falciparum growth in the first generation, 48 h | P. falciparum luciferase growth in erythrocytes, 48 h | Potency, µM (doses to about 28.7 µM), actives largely listed as inhibitors | 5.9% of 310,000 active | AID 504832
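A one-generation exposure of luciferase-tagged malaria parasites in RPMI 1640/Albumax erythrocyte culture, 37 C and 5% CO2. Inhibition is inferred from decreased luminescence after adding detection reagent.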
Shiga toxin inh – blocks Shiga toxin action in Vero cells. Vero cells, Shiga toxin protein synthesis inhibition reporter. inhibition, % at 38.7 µM. 9.2% of 290,000 active; in the data active means inhibition mostly above about 28%, no sharp cut-off; inactive means mostly below about 43%
Pf growth 96h – P. falciparum growth inhibition at 96 hour, primary screen for plastid delayed-death inhibitors; Potency, µM (highest dose often 28.7 µM), hits mostly inhibitors; AID 504834; P. falciparum luciferase reporter growth, 96 h; 6.9% of 320,000 active
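Erythrocytes infected with luciferase-expressing P. falciparum were dispensed at 2% hematocrit and 0.05% parasitemia (final), then incubated with compounds 96 hours at 37 C in 5% CO2. Luminescence after detection reagent addition reported growth.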
Of the large screens only hits and unclear results are named; the others gave an inactive call. Compounds with a hit are over-represented: about 21% of the library has one in this group of screens. Unless noted, the call rests on the fitted dose curve; in most records, active means well fitted curve in the direction sought with a large enough effect; inconclusive means small, poorly fitted or top-dose-only effect, or another doubt; inactive means no such curve, though single readings can be large; an effect the other way counts as inactive or inconclusive.

O=C(NC(=S)Nc1ccccc1Br)C1CCC1	CHX counter 43.2, Shiga toxin inh 50.1, Pf growth 96h inconclusive
CC1CCN(CC(=O)N2c3ccccc3Sc3cc4ccccc4cc32)CC1	none (no result: CHX counter, Sm TGR block, Pf growth 48h, Shiga toxin inh, Pf growth 96h)
O=C(Nc1cccc(O)c1)c1ccc(C(F)(F)F)cc1	CHX counter 30.5, Shiga toxin inh 68.6
O=[N+]([O-])c1ccc(NC(=S)NCc2ccc(F)cc2)cc1	Sm TGR block inconclusive, Pf growth 48h inconclusive, Pf growth 96h 4.1µM
O=C(Nc1cnn(C23CC4CC(CC(C4)C2)C3)c1)c1cnn2cccnc12	CHX counter 64, Shiga toxin inh 90
CCCNC(=O)c1ccc(N2CC3CC(C2)c2cccc(=O)n2C3)c(NC(=O)Nc2ccc(CC)cc2)c1 (stereo unspecified)	Pf growth 48h inconclusive
Cc1ccc(C(=O)N2CCC(C(=O)NCc3cccnc3)CC2)cc1	none
O=C(/C=C/c1ccco1)NC(=S)Nc1ccc(C(=O)O)cc1	CHX counter 23, Sm TGR block 7.1µM, Shiga toxin inh 52 (no result: Pf growth 48h)
C/C(=N\NC(=O)c1c(C)nc2ccccn12)c1ccc(N2CCOCC2)cc1	CHX counter 28
Cc1cc(C)nc(N(C#N)Cc2ccc(Cl)cc2)n1	Pf growth 96h 13µM
CCCNC(=O)c1onc(CSc2ccncc2)c1C(=O)NCCC	Pf growth 96h inconclusive
CCOC(=O)c1ccc(N2C(=O)CC(N3CCN(C(=O)c4ccco4)CC3)C2=O)cc1 (stereo unspecified)	none (no result: Pf growth 96h)
O=S(=O)(/N=C(/Sc1ccccc1)c1ccccc1)c1ccccc1	Sm TGR block 1.8µM (no result: Pf growth 48h)
Cn1cnc([N+](=O)[O-])c1NC(C)(C)C	none (no result: Pf growth 48h)
CCCCN(C)C(=O)C1CCCN(c2ncnc3onc(C)c23)C1 (stereo unspecified)	none (no result: NS1 inh, CHX counter, Pf growth 48h, Shiga toxin inh, Pf growth 96h)
COc1cc(OC)cc(-c2nnc(SCC(=O)N(C(C)C)C(C)C)o2)c1	Pf growth 48h 7.38µM
O=C(COC(=O)CC1SC(N2CCCC2)=NC1=O)Nc1c(F)c(F)c(F)c(F)c1F (stereo unspecified)	none (no result: NS1 inh, CHX counter, Shiga toxin inh)
Cc1cc(-c2cc(C(=O)O)c3ccccc3n2)c(C)s1	Pf growth 96h 1.65µM (no result: Sm TGR block)
COc1ccc(F)cc1C(=O)C1CCCN(C(=O)CSc2ccccn2)C1 (stereo unspecified)	Pf growth 48h inconclusive
Cc1ccc(C)c(-c2csc(NC(=O)c3cnccn3)n2)c1	Pf growth 48h inconclusive, Pf growth 96h 11.7µM (no result: NS1 inh)
CSc1ccc(Cl)c(C(=O)NCCOc2ccccc2)c1	CHX counter 26, Pf growth 96h inconclusive
Cc1cccn2c(CN3CCCN(C=O)CC3)c(C(=O)N(C)CCc3ccccc3)nc12	none
CCN(CC)C(=O)C1CCN(S(=O)(=O)c2c(C)noc2/C=C/c2cccc(OC)c2)CC1	none (no result: NS1 inh, CHX counter, Pf growth 48h, Shiga toxin inh, Pf growth 96h)
CC(C)CC(=O)Nc1ccccc1OCc1cc(=O)n2ccccc2n1	none (no result: NS1 inh, CHX counter, Pf growth 48h, Shiga toxin inh, Pf growth 96h)
O=C(NCc1cccnc1)c1ccc(NC(=O)c2ccc(Br)cc2)cc1	Pf growth 48h inconclusive
CC1(C)CC(CC(=O)O)(c2ccc(F)cc2)CCO1 (stereo unspecified)	Pf growth 96h inconclusive (no result: Pf growth 48h)
Cc1ccc(CNC(=O)CCNC(=O)c2ccc(Br)o2)cc1	none (no result: Pf growth 48h)
O=C(Cc1ccccc1)Nc1ccc(NC(=O)c2ccccc2)nc1	CHX counter 38, Shiga toxin inh 174, Pf growth 96h inconclusive
Cc1ccc(CNC(=O)CCS(=O)(=O)c2ccc3c(c2)NC(=O)CS3)cc1	none
Cc1ccc(OCc2cc(C(=O)N3CCc4sccc4C3)no2)cc1C	Pf growth 96h inconclusive
COCCNC(=S)N1CCN(c2nc(-c3ccccc3)cs2)CC1	Pf growth 96h 12µM
CC(C)NC(=O)Cn1c(=O)c2c(ncn2Cc2ccccc2)n(Cc2ccccc2)c1=O	none (no result: Pf growth 96h)
COc1ccc2nc(SCC(=O)Nc3c(C)cccc3C)[nH]c2c1	none
CC(OC(=O)Cn1cnc2c1c(=O)n(C)c(=O)n2C)C(=O)c1ccccc1 (stereo unspecified)	none (no result: NS1 inh, CHX counter, Shiga toxin inh)
Cc1ccccc1Cn1c(NC2CCCC2)nc2c1c(=O)[nH]c(=O)n2C	Pf growth 96h inconclusive
COc1ccc(C2C(C(C)=O)=C(O)C(=O)N2c2cccnc2)cc1OC (stereo unspecified)	none (no result: Pf growth 48h)
Cc1n[nH]c(=S)n1/N=C/c1ccccc1	none
CC(C)(C)c1cc(C(c2cccnc2)N2CCN(CCO)CC2)cc(C(C)(C)C)c1O (stereo unspecified)	Sm TGR block 0.45µM (no result: Pf growth 48h)
Cc1ccc(NC(=O)CSc2nccn2Cc2ccco2)cc1	CHX counter 78.3, Shiga toxin inh 89.7
Cc1ccc(NC2Sc3ccccc3NC2=O)cc1 (stereo unspecified)	CHX counter 21.9, Shiga toxin inh 41.1 (no result: NS1 inh)
Cc1ccc(-c2nnc(N3CCOCC3)c3ccccc23)cc1S(=O)(=O)NCC1CCCO1 (stereo unspecified)	Pf growth 48h 8.3µM
COCC1CCCCN1C(=O)c1ccc2nc(Cc3ccc(OC)c(OC)c3)oc2c1 (stereo unspecified)	CHX counter 12, Pf growth 48h inconclusive
NC(=O)C(=O)N/N=C/c1c(F)c(F)c(F)c(F)c1F	none (no result: NS1 inh)
CCN(CC)C(NC(=O)c1ccccc1)C(=O)c1ccccc1 (stereo unspecified)	CHX counter 54.6, Sm TGR block 79.4µM
Cc1cc(C(C#N)c2ccccc2F)n2ncnc2n1 (stereo unspecified)	none
CCC(=O)Nc1cc(C(=O)OCC(=O)c2ccccc2Cl)ccc1C	CHX counter 44.8, Shiga toxin inh 105.6
CCOC(=O)C1=C(C)NC(=O)NC1c1cc2c(cc1Br)OCO2 (stereo unspecified)	Pf growth 48h 9.28µM
O=C(NC1CC1)C1=C[C@@H](c2coc3ccccc3c2=O)C[C@@H](OCCCCO)O1	Sm TGR block 45µM
CCN(CC)Cc1c(O)ccc2cc(-c3nc4ccccc4n3C)c(=O)oc12	CHX counter 11, Sm TGR block inconclusive
Cc1ccc(-c2csc(N3CCN(c4cc5c(cc4Cl)nc(C(C)N)n5CCCO)CC3)n2)cc1 (stereo unspecified)	Pf growth 96h inconclusive
CC1(C)C2CCC(C2)C1(C)NC(=O)CN1CCCC1 (stereo unspecified)	none
O=c1c(-c2cc(-c3ccccc3)nc3c2COc2ccc(Cl)cc2-3)coc2ccccc12	none (no result: NS1 inh, CHX counter, Pf growth 48h, Shiga toxin inh, Pf growth 96h)
Cc1ccc(S(=O)(=O)c2cc3c(=O)n4ccccc4nc3n(C3CCCCC3)c2=N)cc1	Pf growth 96h inconclusive
COc1ccccc1N1CCN(/N=C/c2ccccc2C(=O)O)CC1	CHX counter 17, Shiga toxin inh 28
COc1ccc2c(c1OC)C(=O)OC2Nc1nc(-c2cc3cc(Br)ccc3oc2=O)cs1 (stereo unspecified)	CHX counter 37, Shiga toxin inh 80
CCOC(=O)c1c(NC(=O)Nc2ccc(F)cc2)sc2c1CCN(C)C2	Pf growth 48h 8.3µM, Pf growth 96h inconclusive
COc1ccc(C)cc1NC(=O)C1CCN(C(=O)Cc2ccccc2)CC1	Pf growth 48h inconclusive (no result: NS1 inh)
c1ccc(-c2nnc(-c3ccccn3)s2)nc1	CHX counter 58.6, Shiga toxin inh 53.8
CC1CN(S(=O)(=O)c2cccc(C(=O)NCCC3=CCCCC3)c2)CC(C)O1 (stereo unspecified)	Pf growth 48h inconclusive, Pf growth 96h inconclusive (no result: NS1 inh, CHX counter, Shiga toxin inh)
COc1ccc(-c2nnc(NC(=O)C3CCCO3)s2)cc1 (stereo unspecified)	CHX counter 38, Shiga toxin inh 130
C=CCNS(=O)(=O)c1ncnc2nc[nH]c12	none (no result: CHX counter, Sm TGR block, Pf growth 48h, Shiga toxin inh, Pf growth 96h)
CCCCCSc1nc(N2CCOCC2)c2c(c1C#N)CC(C)(C)OC2	Pf growth 48h 9.28µM, Pf growth 96h inconclusive
COc1cccc(N2CCN(C(=O)C3CCN(S(=O)(=O)c4c(C)noc4C)CC3)CC2)c1	none (no result: NS1 inh, CHX counter, Pf growth 48h, Shiga toxin inh, Pf growth 96h)

High-throughput results deposited in PubChem by National Center for Advancing Translational Sciences (NCATS).
